For 22 sequences, PBM binding z-score results are on record in the supplement of paper PMC6555819.

The test system of this assay is RXRa homodimer (NR concentration 180 nM). Nature of the assay: PBM binding z-score (relative to random genomic background probes); higher = stronger binding; sequences stand for … in GC…GCGATTGACAGCGTAGAATGAAGG
The procedure, abridged: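 Binding buffer was PBS pH 7.4 with 2% milk, 0.02% Triton X-100, 1 mM DTT, 0.2 mg/mL BSA and 0.4 mg/ml salmon testes DNA. In it, ligand-free nuclear receptor dimers were incubated 1 h on custom Agilent 4×180K protein-binding microarrays carrying double-stranded probes. Antibodies against each partner (one per run) detected binding, and z-scores were calculated against random background probes after regression normalization of scanned fluorescence.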
Sequence CCTTACGGGTCAAGGTTTTAGCACGGGTGGTACG returned a PBM binding z-score of 5.16.
For ATCGAAAGGTCGTGAGGTGAGTGTACAGAAAGGC the value was 5.06; for TCTTGTAGATCGGCAGGTTAAGAAAGCTGGCCAA, 0.269; for ATCTCTAGGTAACAAGTTCAGTGTAAGAGAGGAC, 0.874.
ATATGTAGGTTACATCCCGGTCATTCAGGCTATG: the PBM binding z-score was found to be 1.44.
For the sequence GCAGACAGGTGAGACGCAGGTAACTCAGGGTGGC, the PBM binding z-score stood at 0.28.
Regarding TAGCCTAGGTCAGGTCGGGCCAGTATACGCTATA, the PBM binding z-score worked out at 1.62.
The same measure for GGAACGAGGGCAAAGTTGATCGCATCTGTCGACG: 1.92.
For TGAATGAGGTTATAAGATCAGCGAACGTTGCAAA the value was 1.9; for CGAAGGAGGGCATGAGTTGATAGCAAATGCCGAT, 0.619.
Sequence CAAACTAGGTCACGAAAGGTCAATGTCGAATGAC displayed a PBM binding z-score of 7.37.
Regarding GTACCACGGTGAATAGGTCGTTGATGAGTAGGCG, the PBM binding z-score stood at 0.707.
CCTTACGTGTCACTCCAGGTTATAGCATCGGAGT gave a PBM binding z-score of 0.845.
Regarding TGACCAAGGTGAGCTGAGGTCGTTGATCCAACTC, the PBM binding z-score was 1.52.
Sequence TTACCAAGGCGAGCTGAGGTCGTTGATCCAACTC gave a PBM binding z-score of 0.626.
The same measure for ATACCAAGGTGGTCGTGAGGTCGTTGATACTAAC: 1.53.
The sequence AGAATGAGGTTATACGTAGATCAGGGGAGAAAGT returned a PBM binding z-score of 2.14.
The same measure for GCTAGTTGATCAGTAAAAGGTCACACACCGGTCG: 5.54.
For CAAACTAGGTCACCGGAAGTTCAAAGTCCGCATG the value was 4.64; for GGAACGAGGGCAAAGATGATAGCATCTGTCGACG, 1.02.
TAGTCTAGGTCATGGGCCAGTATACCACGCGAAC had a PBM binding z-score of 3.44.
The same measure for CGTCCAACGTCAGAGAGGTCAGTGAATGCCGAGT: 2.32.
